Experimental findings from PubChem BioAssay (NCATS) are described below.

The target of experiment [1] is Phospholipid hydroperoxide glutathione peroxidase GPX4 (Homo sapiens) (UniProt P36969). Kind of experiment: Primary qHTS Assay for Inhibitors of Recombinant Selenoprotein Glutathione Peroxidase 4 (GPX4) (AID 1845192). Also: nearly all actives have a fitted effect of over 65% in size. As to activity change, negative = inhibition: series mostly up to about 50 µM; % is scaled to controls: 0 for no effect and ±100 for the full control effect. A digest of the protocol:
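NADPH consumption followed by fluorescence at 340/450 nm, t=0 and after 15 min at room temperature. Reaction started with cumene hydroperoxide (0.5 mM final) after 30 min compound–GPX4 preincubation; final 200 nM GPX4, 100 nM GR, 1 mM GSH, 0.5 mM NADPH.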
For orientation: Quantitative high-throughput screening tests each substance at several concentrations.

The target in experiment [2] is Luciferin 4-monooxygenase (Photinus pyralis) (UniProt P08659). Put plainly: Primary firefly luciferase (FLuc) qHTS assay for identification of artifact compounds. (AID 1845220). Also: nearly all actives have a fitted effect of over 60% in size.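 As to activity change, negative = inhibition: series mostly up to about 54 µM; plate controls were DMSO vehicle for no effect and no enzyme for full effect.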 Summed up: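 Compounds sat 15 min at room temperature with 10 uM luciferin and 10 uM ATP (pH 7.6 Tris acetate). Firefly luciferase (10 nM final) was then added, and luminescence was read 5 min later. Data normalized to no-enzyme and DMSO controls were Hill-fitted.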

Experiment [3] is described as follows: Primary fluorescence-based thiol-reactive (MSTI) qHTS assay for identification of artifact compounds. (AID 1845221). Also: nearly all actives have a fitted effect of over 65% in size. Also: potency is read from the fitted curve at half-maximal effect.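 As to activity change, negative = thiol reactive: series mostly up to about 54 µM; thiol-reactive compounds lower the probe fluorescence signal.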 Summed up: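 Thiol-reactive compounds detected by quenching of 4 uM MSTI fluorescence (525/598 nm) after 1 h room-temperature dark incubation in PBS pH 7.4, 2% DMSO. qHTS titration; percent inhibition Hill-fitted against Acetyl-MSTI/MSTI controls.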

In experiment [4] the test system is Nanoluciferase (engineered Oplophorus gracilirostris luciferase). Put plainly: Primary Nanoluciferase (NLuc) qHTS assay for identification of artifact compounds. (AID 1845222).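 Also: series mostly up to about 54 µM; 0% = DMSO and -100% = no enzyme.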 Summed up: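 Luminescence from secreted NLuc (filtered, 1:55-diluted S16 cell medium) read 5 min after Nano-Glo substrate; compounds preincubated 15 min, RT. Hill fits of inhibition normalized to DMSO and no-enzyme.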

A short description of experiment [5]: Primary redox qHTS assay for identification of artifact compounds. (AID 1845223).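 Also: 0% = DMSO and 100% = reference compound.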 Summed up: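 Redox-cycling detection via DTT (250 uM final) oxidation coupled to Amplex Red (25 uM)/HRP (250 mU/mL) in HBSS. 15 min preincubation plus 30 min after DTT, room temperature. Ex/Em 525/598 nm; 4-parameter Hill fit against DMSO and 10 uM DA3003.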
The target of experiment [6] is Glutathione peroxidase 1 (Homo sapiens) (UniProt P07203). Kind of experiment: Primary qHTS Assay for Inhibitors of Recombinant Selenoprotein Glutathione Peroxidase 1 (GPX1) (AID 1845191). Also: nearly all actives have a fitted effect of over 65% in size. Summed up:
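NADPH consumption tracked by fluorescence at 340/450 nm between t=0 and t=15 min, room temperature. Final mix: 10 nM GPX1, 100 nM glutathione reductase, 1 mM GSH, 0.5 mM NADPH, 0.5 mM cumene hydroperoxide, 0.01% BSA; 30 min compound–enzyme preincubation.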

Each structure is given as a SMILES string. Values without a mark were called inactive. Records with an inconclusive call do not appear. Active and inactive are the calls of the source. Calls follow the shape of the dose curve; as a rule, active = well fitted curve in the direction sought with a large enough effect; inconclusive = small, poorly fitted or top-dose-only effect, or another doubt; inactive = no such curve, though single readings can be large; an effect the other way counts as inactive or inconclusive. *1 amine or outer side, *2 acyl side, *3 side chain or, on linkers, in order; H or OH if unused. Where a SMILES comes first, the peptide text is derived from it. [ ]: non-standard residue; d: D form. The star is where a group is joined. ξ: configuration not given here. X9 = CCC(C)(N*)C(=O)C1CC[C@@H](C(=O)N[C@@H](Cc2ccccc2)C(=O)NCC(=O)O)N1; X8 = O=C([C@@H]1CC(O)CN1[*:1])[*:2]; aIle = CC[C@@H](C)[C@H](N)C(=O)O; Thr(3ξ) = CC(O)[C@H](N)C(=O)O; ξIva = CCC(C)(N)C(=O)O; Aib = CC(C)(N)C(=O)O

Phospholipid hydroperoxide glutathione peroxidase GPX4 (Homo sapiens), sequence (P36969 whole entry, looked up): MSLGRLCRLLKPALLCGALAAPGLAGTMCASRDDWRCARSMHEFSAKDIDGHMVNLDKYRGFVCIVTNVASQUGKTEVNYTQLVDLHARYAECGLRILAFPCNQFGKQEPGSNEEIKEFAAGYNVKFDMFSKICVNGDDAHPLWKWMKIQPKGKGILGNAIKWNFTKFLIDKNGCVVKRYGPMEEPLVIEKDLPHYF
Glutathione peroxidase 1 (Homo sapiens), sequence (P07203 whole entry, looked up): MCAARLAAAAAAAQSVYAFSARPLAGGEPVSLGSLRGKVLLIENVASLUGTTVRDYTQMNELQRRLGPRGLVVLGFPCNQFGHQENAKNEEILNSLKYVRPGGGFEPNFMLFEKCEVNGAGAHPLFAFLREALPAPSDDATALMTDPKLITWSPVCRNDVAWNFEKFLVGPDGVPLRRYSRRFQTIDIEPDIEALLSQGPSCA

For the compound `CC[C@@H](C)[C@H](NC(=O)C(C)(C)NC(=O)[C@H](CCC(N)=O)NC(=O)C(C)(CC)NC(=O)[C@H](Cc1c[nH]c2ccccc12)NC(C)=O)C(=O)N[C@H](C(=O)NC(C)(C)C(=O)N[C@@H](CC(C)C)C(=O)NC(C)(C)C(=O)N1CCC[C@H]1C(=O)N[C@@H](CCC(N)=O)C(=O)NC(C)(C)C(=O)N1CC(O)C[C@H]1C(=O)NC(C)(CC)C(=O)C1CC[C@@H](C(=O)N[C@@H](Cc2ccccc2)C(=O)NCC(=O)O)N1)C(C)O` (some centres undefined) (Ac-W[ξIva]Q[Aib][aIle][Thr(3ξ)][Aib]L[Aib]PQ[Aib][X8]-X9), the Potency entry in experiment [1] was “inactive”. In experiment [2], the activity change, negative = inhibition was -13.1% [at 6.45 µM]. The activity change, negative = thiol reactive in experiment [3] is -2.24% [at 6.41 µM]. The activity, negative = inhibition in experiment [4] was -3.07% [at 6.45 µM]. Also, the redox activity (% of DA3003) in experiment [5] was 8.28% [at 6.41 µM].

Take `C=CC(C)(O)CCC1C(C)(O)CCC2C(C)(C)CCCC21C` (centres undefined): the Potency entry in experiment [1], in experiment [2], in experiment [3], in experiment [4] and in experiment [5] was “inactive” throughout.

`CCCCCOC(=O)Nc1nc(=O)n(C2O[C@H](C)[C@@H](O)[C@H]2O)cc1F` (some centres undefined): the Potency entry in experiment [1], in experiment [2], in experiment [3], in experiment [4] and in experiment [5] was “inactive” each time.

As for `CCC(C)/C=C(C)/C=C/C1=CC2=C(Cl)C(=O)C(C)(OC(C)=O)C(=O)C2=CN1C(CC(=O)O)C(=O)O` (centres undefined), the Potency result in experiment [1], in experiment [2] and in experiment [4] was “inactive” throughout. Further, the Potency in experiment [3] is 0.733 µM (active).

Take `COc1cc(C)c(C(=O)OC2C(C)OC(OC3CCC(C)C4C3C=C(C)C3/C(C)=C\CC/C(C)=C/C5(C)C=C(C(=O)O)C(C)CC56OC(=O)/C(=C(\O)C34C)C6=O)C(O)C2O)c(OC)c1` (centres undefined): the Potency entry in experiment [1] was “inactive”. The activity change, negative = inhibition in experiment [2] is 1.3% [at 11.6 µM]. The activity change, negative = thiol reactive in experiment [3] is 142% [at 11.5 µM]. Further, the activity, negative = inhibition in experiment [4] is 4.78% [at 11.6 µM].

`Cc1ccc(-n2nc(C(C)(C)C)cc2NC(=O)Nc2cc(COc3cccnc3)[nH]n2)cc1`: the Potency result in experiment [1], in experiment [2], in experiment [3], in experiment [4] and in experiment [5] was “inactive” each time.

Take `O=C(NC1Cc2ccccc2N(C[C@@H](O)CO)C1=O)c1cc2cc(Cl)sc2[nH]1` (some centres undefined): the Potency entry in experiment [1], in experiment [2], in experiment [3], in experiment [4] and in experiment [5] was “inactive” each time.

As to `CC(=O)O[C@H]1C[C@@H](O)C(C)(C)C2C[C@@H](OC(C)=O)[C@@]3(C)C4=CCC(C(CO)CC(O)C5OC5(C)C)[C@]4(C)CCC3[C@]21C` (some centres undefined), the Potency entry in experiment [1], in experiment [2], in experiment [3], in experiment [4] and in experiment [5] was “inactive” each time.

As for `COc1cc(Nc2ccc([N+](=O)[O-])cc2C(=O)O)cc2ccccc12`, the Potency result in experiment [1] and in experiment [2] was “inactive” throughout. In addition, the Potency in experiment [3] was 0.67 µM (active).

`COC(=O)C1=COC(OC2OC(CO)C(O)C(O)C2O)C2C(COC(=O)/C=C/c3ccc(O)cc3)C(O)C(O)C12` (centres undefined): the Potency entry in experiment [1], in experiment [2], in experiment [4] and in experiment [5] was “inactive” each time. For the same compound, the Potency in experiment [3] was 5.82 µM (active).

For the compound `C[C@@H]1C[C@@H](O)[C@@]23CO[C@]2(CO)C[C@@H](O)CC3[C@@]12CC(c1ccoc1)OC2=O` (some centres undefined), the Potency entry in experiment [1], in experiment [2], in experiment [4] and in experiment [5] was “inactive” in each case. Further, the Potency in experiment [3] is 6.56 µM (active).

As for `CC1(C(=O)O)CCCC2(C)C3CC4C5CC3(CCC12)CC45C` (centres undefined), the Potency result in experiment [1], in experiment [2], in experiment [3], in experiment [4] and in experiment [5] was “inactive” each time.

Take `NC1=NC2(c3cc(NC(=O)c4ccc(F)cn4)ccc3F)COCC2CS1` (centres undefined): the Potency result in experiment [1], in experiment [2], in experiment [3], in experiment [4] and in experiment [5] was “inactive” each time.

On to `CC(C)N(CCCNC(=O)Nc1ccc(C(C)(C)C)cc1)C[C@H]1O[C@@H](n2ccc3c(N)ncnc32)[C@H](O)[C@@H]1O`, for which the Potency result in experiment [1], in experiment [2], in experiment [3], in experiment [4] and in experiment [5] was “inactive” throughout.

Take `CC1(C)CC=C(c2cnc3ccccc3c2)c2cc(C(=O)Nc3ccc(C(=O)O)cc3)ccc21`: the Potency entry in experiment [1], in experiment [2], in experiment [3], in experiment [4] and in experiment [5] was “inactive” throughout.

Regarding `CC1=C2C(=O)C=C(CO)C2[C@H]2OC(=O)[C@H](C)[C@@H]2[C@@H](OC(=O)Cc2ccc(O)cc2)C1` (some centres undefined), the Potency result in experiment [6], in experiment [2], in experiment [4] and in experiment [5] was “inactive” in each case.

Regarding `CC(=O)/C=C/C1(O)C(C)CC(O[C@@H]2O[C@H](CO)[C@@H](O)[C@H](O)[C@H]2O)CC1(C)C` (some centres undefined), the Potency result in experiment [1], in experiment [2], in experiment [4] and in experiment [5] was “inactive” each time. Also, in experiment [3], the Potency is 9.22 µM (active).

Turning to `CC(=O)OCC1=CCC2C(C)(C)CCCC2(C)C12CCC(C)(CC(=O)O)O2` (centres undefined), the Potency entry in experiment [1], in experiment [2], in experiment [3], in experiment [4] and in experiment [5] was “inactive” each time.

For `CC1(C)[C@H]2C[C@H](C/C=C\CCCC(=O)O)[C@@H](NC(=O)c3csc4ccc(O)cc34)[C@@H]1C2`, the Potency entry in experiment [1], in experiment [2], in experiment [3], in experiment [4] and in experiment [5] was “inactive” each time.

Turning to `Cc1ccc2[nH]c(=O)c(C3=NN(C(=O)CCC(=O)O)C(c4ccc(Br)cc4)C3)c(-c3ccccc3)c2c1` (centres undefined), the Potency result in experiment [1], in experiment [2], in experiment [3], in experiment [4] and in experiment [5] was “inactive” throughout.

On to `CCC/C=C1\OC(=O)C2=C1CCC(O)C2O` (centres undefined), for which the Potency entry in experiment [1], in experiment [2], in experiment [3], in experiment [4] and in experiment [5] was “inactive” each time.

As to `CC(C)C1CCC(C(=O)N[C@@H](Cc2ccccc2)C(=O)O)CC1` (some centres undefined), the Potency result in experiment [1], in experiment [2], in experiment [3], in experiment [4] and in experiment [5] was “inactive” each time.

Consider `COc1cc(C(CO)CO[C@@H]2O[C@H](CO)[C@@H](O)[C@H](O)[C@H]2O)ccc1O` (some centres undefined), for which the Potency result in experiment [1], in experiment [2], in experiment [4] and in experiment [5] was “inactive” in each case.

For the compound `C[C@@H]1CC[C@]2(C(=O)O[C@@H]3O[C@H](CO[C@@H]4O[C@H](CO)[C@@H](O[C@@H]5O[C@@H](C)[C@H](O)[C@@H](O)[C@H]5O)[C@H](O)[C@H]4O)[C@@H](O)[C@H](O)[C@H]3O)CC[C@]3(C)C(=CCC4[C@@]5(C)C[C@@H](O)[C@H](O)[C@@](C)(CO)C5CC[C@]43C)C2[C@H]1C` (some centres undefined), the Potency entry in experiment [1] is “inactive”. In addition, in experiment [2], the activity change, negative = inhibition was 3.24% [at 11.6 µM]. The activity change, negative = thiol reactive in experiment [3] was 329% [at 11.5 µM]. For the same compound, the activity, negative = inhibition in experiment [4] was 0% [at 11.6 µM]. Besides, the redox activity (% of DA3003) in experiment [5] is 3.39% [at 11.5 µM].
